# Most compounds without a hit are left out; they make up all but 10% or so of the library.
# PNC assembly inh – perinucleolar compartment assembly inhibition. 140,000 compounds, 3.1% hits. activity change (PNC), negative = inhibition, % at 10 µM. PC3M PTB-GFP, PNC prevalence imaging, 16 h; hits give low values;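 active = readout at or below -70, meaning at least 70% loss of cells showing the perinucleolar compartment, a nuclear body marking cancer cells; inconclusive = readout between -30 and a set limit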;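 also: plate controls were DMSO wells for no effect and camptothecin positive control wells for full effect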
#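 Read-out is percentage of cells bearing a perinucleolar compartment, from automated 20x imaging of fixed, Hoechst-stained PC3M PTB-GFP cells. Cells were seeded 4 h, then exposed 16 h to compound (23 nl of library stock) in duplicate plates.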
# ALDH1A1 block – ALDH1A1 (human) enzyme inhibition | AID 1030 | 220,000 compounds, 7.3% hits | Purified ALDH1A1, NADH fluorescence, propionaldehyde substrate | Potency, µM (doses to about 75.3 µM), without a hit: at the highest dose activity, negative = inhibition, usual class: inhibitors | P00352; active = well fitted inhibition curve with a large enough effect, not every such curve was filed as active; inconclusive = small, poorly fitted or top-dose-only effect, or another doubt; inactive = no such curve, though single readings can be large or run the other way;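 also: potency is read from the fitted curve at half-maximal effect; plate controls were no enzyme wells and a reference inhibitor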
# ALOX12 inhib – blocks human 12-lipoxygenase activity | P18054 | purified 12-hLO, xylenol orange hydroperoxide absorbance | Potency, µM (top dose mostly 57.1 µM), for inactives: at the highest dose activity change, negative = inhibition, most hits filed as inhibitors | 150,000 compounds, 0.12% hits; also: potency is read from the fitted curve at half-maximal effect; nearly all actives have a fitted effect of over 55% in size
#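 Lipoxygenase turnover measured by absorbance at 573 and 405 nm after Fe-XO development. Human 12hLO 150 nM, arachidonate 40 uM, pH 7.0 Hepes buffer with detergent; 15 min compound preincubation, 30 min reaction.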
# HPGD inh – inhibitors of human 15-hydroxyprostaglandin dehydrogenase (HPGD); 150,000 compounds, 4.3% hits; Potency, µM, for the others: at the highest dose activity change, negative = inhibition, usual class: inhibitors; P15428; purified HPGD, NADH fluorescence kinetic, PGE2 substrate; active = well fitted inhibition curve with a large enough effect, not every such curve was filed as active; inconclusive = small, poorly fitted or top-dose-only effect, or another doubt; inactive = no such curve, though single readings can be large or run the other way; also: potency is read from the fitted curve at half-maximal effect
# Target sequence (P15428 whole entry, looked up): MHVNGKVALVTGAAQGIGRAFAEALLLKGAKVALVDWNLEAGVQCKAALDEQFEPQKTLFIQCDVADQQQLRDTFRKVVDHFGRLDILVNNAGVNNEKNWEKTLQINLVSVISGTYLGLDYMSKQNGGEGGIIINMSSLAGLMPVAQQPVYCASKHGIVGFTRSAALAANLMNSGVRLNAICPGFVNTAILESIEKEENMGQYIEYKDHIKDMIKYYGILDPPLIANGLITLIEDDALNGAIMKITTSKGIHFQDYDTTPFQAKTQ
#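 NADH formation kinetics: reaction with 30 uM PGE2 and 1 mM NAD+ (final), 20 nM enzyme, Tris-HCl pH 8 with Tween 20, after 15 min compound preincubation at room temperature. Fluorescence change, last versus first of five reads.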
# GLA spleen mod – inhibits or activates alpha-galactosidase in human spleen homogenate. P06280. human spleen homogenate, 4MU-alpha-Gal fluorescence, 40 min. Potency, µM (doses to about 80 µM), for inactives: at the top dose activity change, negative = inhibition, actives largely listed as inhibitors. 240,000 compounds, 0.008% hits;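 also: potency is read from the fitted curve at half-maximal effect; 0% = enzyme with vehicle and -100% = no enzyme basal signal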
#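 qHTS titration in buffer at pH 5.0. Alpha-galactosidase activity in spleen homogenate was measured via 4-methylumbelliferone release from 1 mM fluorogenic substrate after 40 min at 37C and a pH 10 stop. AC50 came from Hill fits of control-normalized data.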
# GLA inh pH 4.5 – alpha-galactosidase A (human) inhibition, pH 4.5 | P06280 | purified enzyme, 4-MU-alpha-Gal fluorescence, pH 4.5 | activity change, negative = inhibition, % at 105 µM | 230,000 tested, under 10 active | AID 1467;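 also: 0% = full activity with enzyme and -100% = basal without enzyme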
# Target sequence (P06280 whole entry, looked up): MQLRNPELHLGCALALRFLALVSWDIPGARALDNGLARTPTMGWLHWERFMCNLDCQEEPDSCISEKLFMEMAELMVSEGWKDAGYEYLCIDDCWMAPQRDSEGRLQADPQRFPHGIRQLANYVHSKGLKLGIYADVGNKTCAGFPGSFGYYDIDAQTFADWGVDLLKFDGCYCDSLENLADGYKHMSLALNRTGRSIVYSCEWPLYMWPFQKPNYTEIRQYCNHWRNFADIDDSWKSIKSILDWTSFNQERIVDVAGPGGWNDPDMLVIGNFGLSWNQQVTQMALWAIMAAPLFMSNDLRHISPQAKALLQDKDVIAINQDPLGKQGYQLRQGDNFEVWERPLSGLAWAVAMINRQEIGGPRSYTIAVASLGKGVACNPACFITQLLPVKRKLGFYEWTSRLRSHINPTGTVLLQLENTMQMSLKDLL
# Numbers without * were called inactive; ? = inconclusive; · = not tested or not shown; ! = a repeat was not active; [ ] = another dose, or the depositor's remark. Unless noted, calls follow the shape of the dose curve; as a rule, active = well fitted curve in the direction sought with a large enough effect; inconclusive = small, poorly fitted or top-dose-only effect, or another doubt; inactive = no such curve, though single readings can be large; an effect the other way counts as inactive or inconclusive. Unless noted, % is scaled to controls: 0 for no effect and ±100 for the full control effect.
SMILES,PNC assembly inh,ALDH1A1 block,ALOX12 inhib,HPGD inh,GLA spleen mod,GLA inh pH 4.5
O=C(COC(=O)CNS(=O)(=O)c1ccc2ccccc2c1)Nc1ccccc1Sc1ccccc1,50,18µM*,-4%,-8%,-3%,-8
CN(C(=O)CSCC(=O)O)C1CCCCC1,?,2µM*,1%,-10%,-5%,5
Cc1noc(C)c1C(=O)N1CCC2(CCCN(C(=O)Nc3cccc(F)c3)C2)CC1,·,3%,4%,-2%,5%,·
S=c1nc(-c2cc(Cl)cc(Cl)c2)[nH][nH]1,·,11µM*,·,·,7%,8
COC(=O)c1ccc(C(NC(=O)OCc2ccccc2)/C(=C/[C@@H](C)C(=O)NCc2ccccc2)c2cccnc2)cc1 (stereo partly drawn),·,-2%,1%,-16%,0%,-2
CCSc1nnc(NC(=O)Cc2cc(OC)c(OC)c(OC)c2)s1,·,-16%,·,·,14%,-8
CCC1(CC)NC(=O)N(CC(=O)Nc2sc3c(c2C(N)=O)CCC3)C1=O,27,22µM*,-8%,?,-14%,-4
COCCn1nnnc1C(CC(C)C)N1CCN(C(=O)c2ccco2)CC1 (stereo not drawn),23,-13%,-5%,·,2%,2
C#Cc1ccc([C@@H]2C=C(C(=O)N3CCN(Cc4ccc5c(c4)OCO5)CC3)O[C@H](OCCCCO)C2)cc1,·,-5%,·,·,0%,3
COC(=O)[C@@]1(Cc2ccc(OC)cc2)[C@H]2c3cc(C(=O)N(C)C)n(Cc4ccc(OC)c(OC)c4)c3C[C@H]2CN1C(=O)c1ccccc1,·,-5%,-14%,-8%,-3%,-6
N#Cc1c(NC(=O)CN2CCN(C(=O)c3ccco3)CC2)sc2c1CCCCC2,-26,7.1µM*,1%,8.9µM*,1%,4
COc1ccc(Br)cc1C1C2C=CCCC2(C)C(=O)N1Cc1ccccc1 (stereo not drawn),·,·,·,·,2%,·
O=C(CSc1nnc(SCc2cccc3ccccc23)s1)c1ccc2c(c1)OCO2,7,0.4µM*,-3%,?,-2%,2
O=C(NCc1cccnc1)C(=O)NCC1CCCO1 (stereo not drawn),·,3%,·,·,5%,1
CSc1ccc(OC2CCCCC2NS(=O)(=O)c2ccc(Cl)cc2)cc1 (stereo not drawn),3,0.45µM*,-7%,-13%,-3%,0
Cc1cc(NC(=O)c2cc(-c3ccccn3)nc3ccccc23)no1,-3,-8%,1%,-4%,0%,0
Nc1c(C(O)(C(F)(F)F)C(F)(F)F)cc(C(O)(C(F)(F)F)C(F)(F)F)c2ccccc12,-19,-3%,-13%,-17%,-12%,-15
O=C(N/N=C1\C(=O)c2cccc3cccc1c23)c1ccc(O)cc1,·,10µM*,·,·,3%,-6
CC[n+]1c(/C=C(\C)SC)sc2ccccc21,31,6µM*,-6%,28µM*,-1%,-5
C=COCCNC(=S)Nc1cccc(Cl)c1,·,-7%,·,·,10%,6
Cc1onc(-c2c(Cl)cccc2Cl)c1C(=O)NCCc1ccc(S(N)(=O)=O)cc1,7,3%,5%,32µM*,-9%,2
CC(C)c1cc(C(=O)Nc2sc3c(c2C#N)CCC3)no1,7,18µM*,-13%,?,12%,1
Nc1ccnc2c1ncn2[C@@H]1O[C@H](CO)[C@@H](O)[C@H]1O,·,7%,·,·,-3%,·
O=C(COC(=O)C1CCN(S(=O)(=O)c2ccccc2C(F)(F)F)CC1)NCc1ccc(F)cc1,-27,1%,1%,-17%,-5%,-3
CCn1c(SCC(=O)N2CCCc3ccccc32)nnc1-c1ccoc1C,-100*,-5%,2%,-13%,-4%,-11
SMILES,PNC assembly inh,ALDH1A1 block,ALOX12 inhib,HPGD inh,GLA spleen mod,GLA inh pH 4.5
COC(=O)c1ccccc1NC(=O)/C=C/C(=O)O,-84*,1%,-1%,-9%,12%,-23
COc1ccc(C(=O)NCC(=O)OCC(=O)c2ccc3c(c2)NC(=O)CO3)cc1,·,-6%,·,·,-17%,-14
COc1ccc(Cl)cc1NC(=O)CN(C(=O)c1ccco1)C1CCCCC1,34,0.04µM*,-16%,-16%,10%,-3
COC(=O)CN1C(=O)C2(C(C#N)=C(N)Oc3n[nH]c(-c4cccs4)c32)c2ccccc21 (stereo not drawn),?,2.2µM*,-3%,-2%,3%,14
COc1ccccc1N1CCN(Cc2cc(=O)n3ccsc3n2)CC1,-16,7%,2%,-4%,6%,-2
Cn1c(=O)cc(SCC(=O)N2CCCC2)c2ccccc21,-89*,?,-5%,16µM*,0%,-8
CCCCNC(=O)c1onc(CSc2ccccc2CC)c1C(=O)O,-109*,9%,5%,-28%,-11%,-10
CS(=O)(=O)N(CC(=O)N1CCCC1)Cc1ccc(Cl)cc1,-14,11%,-1%,-6%,1%,7
O=C(CCC(=O)c1ccccc1)NCCc1c[nH]c2ccccc12,?,-11%,-3%,-2%,3%,2
O=C(Nc1ccc2c(c1)C(=O)N(CC1CCCO1)C2=O)c1ccc(Cl)c(Cl)c1 (stereo not drawn),?,?,4%,?,0%,6
CCN1C(=O)c2cccc3c(NC(=O)c4cccc(N5C(=O)CCC5=O)c4)ccc1c23,4,2µM*,1%,-14%,10%,14
COc1ccccc1NC(=O)CSc1nc2ccccc2n1C(C)=O,7,-10%,0%,16µM*,-6%,4
O=S(=O)(Nc1nc2ccc(S(=O)(=O)N3CCCCC3)cc2s1)c1ccccc1,3,0.35µM*,-11%,8.9µM*,-5%,-5
O=C(CN1CCC(NC(=O)c2ccccc2F)CC1)Nc1ccc2c(c1)OCCO2,·,13µM*,·,·,7%,-22
COc1ccc(C(=O)N(Cc2ccco2)C(C(=O)NC2CCCC2)c2ccc(O)cc2)cc1OC (stereo not drawn),10,22µM*,-7%,-7%,4%,4
COc1cccc([C@@H]2Oc3ccc(Br)cc3C(=O)[C@H]2OC(=O)Nc2ccc(C)c(Br)c2)c1,·,12%,·,-8%,-4%,-6
O=C(NCCc1cn2ccsc2n1)c1cccs1,45,?,-4%,25µM*,6%,8
COc1ccc(/C=C2\SC(=NCc3ccccc3)NC2=O)cc1,-7,-8%,-20%,?,1%,6
CC(C)(N=NC(C)(C)C(=N)N)C(=N)N,·,32µM*!,-8%[11.4 µM],-8%,0%,24
CCNC(=S)NNC(=O)c1cccnc1,-7,2%,6%,-6%,6%,-3
O=C1CCCN1CC(O)CS(=O)(=O)c1ccccc1 (stereo not drawn),-26,2%,3%,-6%,1%,3
O=C(O)c1cnc(-c2ccccc2)nc1Sc1cccc(Cl)c1,?,-3%,1%,22µM*,-2%,-11
